Experimental data taken from PubChem BioAssay (NCI).
Values joined by “and” are separate entries in the source; they are usually repeats but may differ in a detail not shown here. Equal entries are not always repeated. This is part of a sample that, as a whole, favours compounds with a hit. Of some 83,000 tested, about 20% had one in any assay.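 Negative percent growth values reflect cell death: -40 means 40% of the cells present at the start died, and -100 means all died.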

Legend:
Test in all cases: NCI-60 one-dose screen, 48 h (100 = growth as untreated, 0 = no growth, -100 = all killed)
Conditions in all cases: 10 µM unless noted; active means growth percent below 10; inactive means the rest
HCT-15 colon = system: HCT-15 colon
HT29 colon = system: HT29 colon
SNB-75 CNS = system: SNB-75 CNS
SNB-19 CNS = system: SNB-19 CNS
U251 CNS = system: U251 CNS
PC-3 prostate = system: PC-3 prostate
SK-MEL-5 melanoma = system: SK-MEL-5 melanoma
UACC-62 melanoma = system: UACC-62 melanoma
LOX IMVI melanoma = system: LOX IMVI melanoma
SK-MEL-28 melanoma = system: SK-MEL-28 melanoma

Measured: growth

OC1CCCN(Cc2ccccc2)C1 (stereo unspecified)
inactive: HCT-15 colon 116% | HT29 colon 102% | SNB-75 CNS 113% | SNB-19 CNS 92.2% | U251 CNS 120% | PC-3 prostate 97.4% | SK-MEL-5 melanoma 102% | UACC-62 melanoma 91.1% | LOX IMVI melanoma 96.5% | SK-MEL-28 melanoma 108%

N#Cc1c[nH]n2ccnc12
inactive: HCT-15 colon 104% | HT29 colon 91.2% | SNB-75 CNS 103% | SNB-19 CNS 108% | U251 CNS 92.4% | PC-3 prostate 97.9% | SK-MEL-5 melanoma 115% | UACC-62 melanoma 106% | LOX IMVI melanoma 96.1% | SK-MEL-28 melanoma 107%

N=C(N=C(N)N)N1CCOCC1
inactive: HCT-15 colon 101% and 94.5% | HT29 colon 104% and 111% | SNB-75 CNS 90.5% and 89.8% | SNB-19 CNS 110% and 99.1% | U251 CNS 101% and 103% | PC-3 prostate 93.7% and 94.5% | SK-MEL-5 melanoma 96.1% and 98% | UACC-62 melanoma 105% and 100% | LOX IMVI melanoma 102% and 93.2% | SK-MEL-28 melanoma 99.5% and 103%

COc1ccc(/C=N/Nc2nc3ccccc3s2)cc1
inactive: HCT-15 colon 90.4% | HT29 colon 92.3% | SNB-75 CNS 80.5% | SNB-19 CNS 99% | U251 CNS 85.9% | PC-3 prostate 81.2% | SK-MEL-5 melanoma 91.6% | UACC-62 melanoma 83% | LOX IMVI melanoma 95.4% | SK-MEL-28 melanoma 99.2%

O=c1[nH]c(=O)n(C2OC(CO)C(O)C2O)cc1I (stereo unspecified)
inactive: HCT-15 colon 114% and 107% | HT29 colon 96.9% | SNB-75 CNS 91.6% and 87.6% | SNB-19 CNS 108% and 107% | U251 CNS 99.1% and 111% | PC-3 prostate 87.4% and 91.9% | SK-MEL-5 melanoma 101% and 113% | UACC-62 melanoma 102% and 103% | LOX IMVI melanoma 98.9% and 92.4% | SK-MEL-28 melanoma 106% and 110%

O=C(N=C1C(=O)C2(CCCCC2)C2(N=C(c3ccccc3)OC2=O)C12CCCCC2)c1ccccc1 (stereo unspecified)
inactive: HCT-15 colon 62.3% | HT29 colon 51.5% | SNB-75 CNS 85.2% | SNB-19 CNS 71.5% | U251 CNS 59.6% | PC-3 prostate 42.8% | SK-MEL-5 melanoma 64.6% | UACC-62 melanoma 58.6% | LOX IMVI melanoma 71.5% | SK-MEL-28 melanoma 84.5%

CN1C2C=CC(=O)C1C1C(=O)N(c3ccccc3)C(=O)C12 (stereo unspecified)
inactive: HCT-15 colon 42% | HT29 colon 48.8% | SNB-75 CNS 92.6% | SNB-19 CNS 95.7% | U251 CNS 62.1% | PC-3 prostate 54.8% | SK-MEL-5 melanoma 92% | UACC-62 melanoma 84.3% | LOX IMVI melanoma 38.7% | SK-MEL-28 melanoma 95.4%

O=[N+]([O-])c1ccc(N2CCN=N2)cc1
inactive: HCT-15 colon 80% | HT29 colon 88.4% | SNB-75 CNS 89.2% | SNB-19 CNS 94.7% | U251 CNS 88.1% | PC-3 prostate 73.8% | SK-MEL-5 melanoma 93.3% | UACC-62 melanoma 68.7% | LOX IMVI melanoma 73.3% | SK-MEL-28 melanoma 93.7%

COC(=O)c1cc(C(=O)OC)cc([N+](=O)[O-])c1
inactive: HCT-15 colon 105% | HT29 colon 111% | SNB-75 CNS 72.5% | SNB-19 CNS 118% | U251 CNS 94.4% | PC-3 prostate 98.7% | SK-MEL-5 melanoma 109% | UACC-62 melanoma 102% | LOX IMVI melanoma 104% | SK-MEL-28 melanoma 108%

OC(CC(c1ccccc1)c1cccc2ccccc12)(c1ccccc1)c1ccccc1 (stereo unspecified)
inactive: HCT-15 colon 78.9% and 68.3% | HT29 colon 68.2% and 52.6% | SNB-75 CNS 103% and 74.6% | SNB-19 CNS 95.5% and 94.7% | U251 CNS 90.4% and 87.7% | PC-3 prostate 60.6% and 56.4% | SK-MEL-5 melanoma 88.3% and 95.5% | UACC-62 melanoma 76.7% and 79.4% | LOX IMVI melanoma 80.5% and 74.8% | SK-MEL-28 melanoma 95.8% and 100%

Oc1ccc(O)c(-c2ccccc2)c1
inactive: HCT-15 colon 22.8% | HT29 colon 102% | SNB-75 CNS 58.2% | SNB-19 CNS 67.5% | U251 CNS 41.4% | PC-3 prostate 64.3% | SK-MEL-5 melanoma 42.9% | UACC-62 melanoma 71.3% | LOX IMVI melanoma 49.3% | SK-MEL-28 melanoma 77.4%

CCOC(=N)c1ccc(C(=N)OCC)cc1
inactive: HCT-15 colon 96.4% | HT29 colon 101% | SNB-75 CNS 103% | SNB-19 CNS 91.4% | U251 CNS 102% | PC-3 prostate 103% | SK-MEL-5 melanoma 95.7% | UACC-62 melanoma 96.8% | SK-MEL-28 melanoma 101%

Clc1ccc2c(c1)N(C1CCCN(Cc3ccccc3)C1)c1ccccc1S2 (stereo unspecified)
inactive: HCT-15 colon 26.6% | HT29 colon 76.7% | SNB-75 CNS 27.6% | SNB-19 CNS 41.6% | U251 CNS 17.4% | PC-3 prostate 45% | SK-MEL-5 melanoma 23.3% | UACC-62 melanoma 44% | SK-MEL-28 melanoma 56.9%

S=c1nn[nH]n1C1CCCCC1
inactive: HCT-15 colon 115% | HT29 colon 116% | SNB-75 CNS 95.2% | SNB-19 CNS 111% | U251 CNS 102% | PC-3 prostate 101% | SK-MEL-5 melanoma 105% | UACC-62 melanoma 113% | SK-MEL-28 melanoma 117%

COC(=O)c1nc(=S)[nH]c(C(=O)OC)c1C(=O)c1ccc(OC)cc1
inactive: HCT-15 colon 100% | HT29 colon 106% | SNB-75 CNS 101% | SNB-19 CNS 101% | PC-3 prostate 93% | SK-MEL-5 melanoma 97.3% | UACC-62 melanoma 95.9% | LOX IMVI melanoma 94.8% | SK-MEL-28 melanoma 109%
